Shown are actives, neighbours in structure and some others; about 9.9% of the full set was active somewhere.
JMJD2E inh = inhibitors of human JMJD2E histone demethylase. hit rate 1.6% among 230,000. JMJD2E catalytic domain, FDH-coupled NADH fluorescence (FDH is formaldehyde dehydrogenase). Potency, µM (highest dose often 57.1 µM), without a hit: at the top dose activity change, negative = inhibition, actives largely listed as inhibitors. B2RXH2; active = well fitted inhibition curve with a large enough effect, not every such curve was filed as active; inconclusive = small, poorly fitted or top-dose-only effect, or another doubt; inactive = no such curve, though single readings can be large or run the other way;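 note: 0% = wells with enzyme and -100% = buffer wells without enzyme; nearly all actives have a fitted effect of over 50% in size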
HPGD block = inhibitors of human 15-hydroxyprostaglandin dehydrogenase (HPGD). P15428. purified HPGD, NADH fluorescence kinetic, PGE2 substrate. Potency, µM, for the others: top-dose activity change, negative = inhibition, hits mostly inhibitors. hit rate 4.3% among 150,000. AID 894; active = well fitted inhibition curve with a large enough effect, not every such curve was filed as active; inconclusive = small, poorly fitted or top-dose-only effect, or another doubt; inactive = no such curve, though single readings can be large or run the other way
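NADH formation kinetics: reaction with 30 uM PGE2 and 1 mM NAD+ (final), 20 nM enzyme, Tris-HCl pH 8 with Tween 20, after 15 min compound preincubation at room temperature. Fluorescence change, last versus first of five reads.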
Tau FP inhib = tau fibrillization inhibition (FP); hit rate 0.39% among 280,000; Potency, µM (top dose mostly 57.7 µM), for the others: top-dose activity, negative = inhibition, usual class: inhibitors; K18 P301L tau heparin fibrillization, Alexa594 FP, 6 h; P10636; note: nearly all actives have a fitted effect of over 55% in size
Target sequence (P10636 561-689 P618L limits assumed): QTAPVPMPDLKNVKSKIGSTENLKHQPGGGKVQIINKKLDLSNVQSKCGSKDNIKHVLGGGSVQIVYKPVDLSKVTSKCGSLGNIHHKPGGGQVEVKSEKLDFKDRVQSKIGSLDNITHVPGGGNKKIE
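Human tau K18 […] P301L fragment, 15 uM unlabeled plus 0.24 uM Alexa 594-labeled tau (final), with compound and 20 uM heparin in 100 mM sodium acetate pH 7; 6 hr at 37 C, then Alexa 594 FP read.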
ALDH1A1 inh = blocks purified human ALDH1A1 activity. AID 1030. Purified ALDH1A1, NADH fluorescence, propionaldehyde substrate. hit rate 7.3% among 220,000. Potency, µM (titrated, usually from 75.3 µM), without a hit: top-dose activity, negative = inhibition, hits mostly inhibitors; active = well fitted inhibition curve with a large enough effect, not every such curve was filed as active; inconclusive = small, poorly fitted or top-dose-only effect, or another doubt; inactive = no such curve, though single readings can be large or run the other way;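 note: plate controls were no enzyme wells and a reference inhibitor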
Target sequence (P00352 whole entry, looked up): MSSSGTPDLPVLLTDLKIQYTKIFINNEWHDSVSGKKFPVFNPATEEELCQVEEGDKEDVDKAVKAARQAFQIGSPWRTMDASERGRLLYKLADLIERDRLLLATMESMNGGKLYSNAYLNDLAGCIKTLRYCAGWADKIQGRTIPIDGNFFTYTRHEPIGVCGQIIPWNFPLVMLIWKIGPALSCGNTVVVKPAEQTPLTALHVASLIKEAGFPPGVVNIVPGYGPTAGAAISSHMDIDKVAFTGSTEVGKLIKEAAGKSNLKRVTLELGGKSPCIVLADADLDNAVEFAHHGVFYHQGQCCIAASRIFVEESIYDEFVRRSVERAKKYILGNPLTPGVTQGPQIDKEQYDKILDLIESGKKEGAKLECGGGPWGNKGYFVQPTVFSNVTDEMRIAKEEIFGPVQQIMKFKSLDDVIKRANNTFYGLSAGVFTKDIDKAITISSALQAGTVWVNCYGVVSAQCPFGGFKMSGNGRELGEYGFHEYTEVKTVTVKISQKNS
Tau fluor cs = counter-screen for tau fibril formation inhibitors; tau K18 P301L Alexa594 fluorescence, heparin fibrillization; Potency, µM (titrated, usually from 57.7 µM), inactives show at the highest dose activity change, negative = decrease; hit rate 0.93% among 280,000; AID 1463; note: nearly all actives have a fitted effect of over 55% in size
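Human K18 P301L tau (15 uM unlabeled plus 0.24 uM Alexa 594-labeled, final) in 100 mM sodium acetate pH 7 was mixed with compound and 20 uM heparin and incubated 6 hr at 37 C.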
Tau ThT inhib = blocks human tau fibril formation measured by thioflavin T | Potency, µM (highest dose often 57.4 µM), for inactives: at the highest dose activity, negative = inhibition, usual class: inhibitors | P10636 | recombinant tau K18 P301L (four-repeat tau fragment), heparin-induced fibrillization, ThT fluorescence | hit rate 2.1% among 270,000; note: nearly all actives have a fitted effect of over 55% in size
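Tau K18 P301L fragment (15 uM unlabeled plus 0.24 uM Alexa 594-labeled) in 100 mM sodium acetate pH 7 with compound, fibrillization induced by 20 uM heparin for 6 hr at 37 C. Thioflavin T (30 uM) added, fluorescence read after 1 hr (ex 450, em 510 nm).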
* hit, by the source's call; ? = inconclusive; · = no result given; [ ] = dose if it differs, or a comment. Unless noted, calls come from the whole dose curve; as a rule, active = well fitted curve in the direction sought with a large enough effect; inconclusive = small, poorly fitted or top-dose-only effect, or another doubt; inactive = no such curve, though single readings can be large; an effect the other way counts as inactive or inconclusive. Unless noted, % is set by controls: 0 for no effect and ±100 for the full control effect; potency is the fitted concentration of half-maximal effect.

SMILES	JMJD2E inh	HPGD block	Tau FP inhib	ALDH1A1 inh	Tau fluor cs	Tau ThT inhib
COCCNC(=O)CSc1cn(CC(=O)N2CCCCCC2)c2ccccc12	·	·	-10%	·	-5%	-12%
O=C(CCCOc1ccc(Cl)cc1Cl)N1CCc2ccccc2C1	-8%	2.5µM*	-3%	-2%	-13%	-15%
Cc1sc2nc(COC(=O)c3ccc(O)cc3)[nH]c(=O)c2c1C	4%	·	-2%	·	-25%	-7%
O=S(=O)(NCCSc1ccccn1)c1ccc(Br)cc1	2%	·	-5%	?	-11%	2%
CC(C)CCCCCCNC(=S)Nc1ccc(S(=O)(=O)N2CCOCC2)cc1	-5%	-17%	25µM*	?	?	15%
CC(=O)Nc1ccc2nc(SCCOc3ccccc3Cl)sc2c1	·	·	11µM*	·	11µM*[quencher]	?
Cc1nc(NCc2ccccc2)c2nc(-c3ccccc3)n(CCN3CCCCC3)c2n1	?	?	5%	?	-13%	-14%
CS(=O)(=O)N1CCN(c2ccc([N+](=O)[O-])cc2F)CC1	-11%	·	-1%	3.2µM*	-8%	-17%
O=C(NCCCO)c1ccc2nc(-c3ccco3)c(-c3ccco3)nc2c1	13µM*	·	8.9µM*	?	4.5µM*[quencher]	5µM*
CCc1c(C)nc(SCC(=O)N2CCCCC2C)[nH]c1=O (stereo unspecified)	1%	·	1%	?	-3%	-10%
Nc1cc(Cl)ccc1Oc1ccc(Cl)cc1	?	22µM*	-8%	1.6µM*	?	-16%
CCOC(=O)CC(NC(=O)CCc1c(C)nc2c(-c3ccccc3)c(C)nn2c1C)c1ccc(C)cc1 (stereo unspecified)	·	·	2%	·	-9%	-10%
Cc1ccc(NC(=S)N(C)C)cc1C	-6%	·	4%	·	0%	3%
Nc1ccc(S(=O)(=O)NCc2nccs2)cc1	·	-10%	·	-14%[13.5 µM]	·	·
CCN(C(=O)CN1CCOCC1)C1(C)C(=O)c2ccccc2C1=O	3%	-5%	4%	7%	4%	5%
CCCc1n[nH]c2c1/C(=N/O)CC(c1ccccc1)C2 (stereo unspecified)	0%	7.1µM*	-6%	5%	-6%	-9%
O=C(/C=C/c1ccc(-c2ccccc2[N+](=O)[O-])o1)c1ccc(Br)cc1	-18%	-23%	-5%	7.1µM*	?	7.9µM*
CCOC(=O)N1CCN(C(=O)C2CCN(Cc3cccc(OCc4ccccc4)c3)CC2)CC1	?	-7%	2%	14µM*	1%	-2%
CCN(CC)C(=O)CSc1ncnc2c1nnn2-c1ccc(OC)cc1	1%	-15%	-4%	4µM*	-8%	-14%
COc1cccc(CSc2nnc(CSc3nc4nc(C)cc(C)n4n3)s2)c1	4%	16µM*	-5%	?	-7%	-17%
O=c1c2c3c(sc2nc(NCCO)n1CCc1ccccc1)CCCCC3	-16%	-16%	?	?	14µM*[quencher]	?
Cc1cc(C(=O)Nc2sc3c(c2C#N)CCC(C(C)(C)C)C3)no1 (stereo unspecified)	?	?	-4%	?	-18%	-11%
CCN1CC2=C(OC(N)=C(C#N)C2c2cccs2)/C(=C/c2cccs2)C1 (stereo unspecified)	14µM*	-14%	-6%	18µM*	-25%	16µM*
COc1ccc(OCCOCCOc2ccc(C)cc2[N+](=O)[O-])cc1	7%	?	-8%	25µM*	-17%	-17%
CCC(CC)C(=O)Nc1ccccc1C(=O)OCc1cc(=O)n2nc(C3CCCCC3)sc2n1	·	·	8%	·	4%	-14%
SMILES	JMJD2E inh	HPGD block	Tau FP inhib	ALDH1A1 inh	Tau fluor cs	Tau ThT inhib
CCCn1c(/C=N/Nc2nc3ccccc3[nH]2)nc2ccccc21	?	-19%	?	-3%	?	?
COc1cc(Cl)c(C)cc1NC(=O)C1CCCN(c2ncnc3onc(-c4ccc(F)cc4)c23)C1 (stereo unspecified)	·	·	-10%	·	-19%	3%
CO[C@H]1COC(=O)[C@H](C)COC(=O)[C@H](C)NC(=O)C/C=C\[C@H]1C	·	·	0%[11.6 µM]	0%[13.5 µM]	-3%[11.6 µM]	1%[11.5 µM]
O=C(NCc1cccc(F)c1)C1CCN(C(=O)c2sccc2-n2cccc2)CC1	-1%	·	-2%	5µM*	-7%	-9%
O=c1[nH]c2cc3c(cc2cc1CN(Cc1ccccc1)Cc1nnnn1Cc1ccco1)OCCO3	?	?	-5%	?	-21%	?
CCOc1cc(/C=N/NC(=O)c2ccc(-c3csc(Nc4ccc(C)cc4)n3)cc2)ccc1OCC(=O)O	?	·	7%	-7%	?	2.8µM*
Cc1ccc(-n2ncc3c(N4CCC(C(N)=O)CC4)ncnc32)c(C)c1	8%	-3%	-4%	-2%	-12%	6%
CN(C)CCN(C)Cc1ccc2c(c1)Cc1ccccc1-2	1%	-15%	7%	11µM*	6%	7%
CCCCc1nc2c(c3c1C[C@H](C)OC3)CN(S(=O)(=O)c1c(C)noc1C)CC2	-23%[11.4 µM]	-9%	0%[11.6 µM]	-9%[13.5 µM]	-7%[11.6 µM]	-5%[11.5 µM]
CCCN1C(=O)c2cc(C(=O)NC3CCCCCC3)ccc2C1O (stereo unspecified)	1%	-6%	-9%	16µM*	-5%	-13%
CCC(O)c1cc2c(cc1NC(=O)c1ccccc1F)OCCO2 (stereo unspecified)	·	·	6%	·	3%	4%
CC(=O)c1c(C)nc2nc(-c3ccccc3)nn2c1C	·	·	-18%	·	-14%	-6%
Cc1ccc(C)c(S(=O)(=O)NCc2ccc(C(=O)N3CCCCCC3)cc2)c1	5%	7.1µM*	4%	-5%	-10%	-16%
CCOc1ccc(NC(=O)CC2C(=O)N(c3ccc(C)cc3)C(=O)N2CCC2=CCCCC2)cc1 (stereo unspecified)	·	·	-5%	·	?	-3%
CCC(CC)C(=O)Oc1c(Sc2ccccc2[N+](=O)[O-])c(C)nn1C(C)(C)C	-3%	-25%	0%	2.2µM*	-12%	-10%
Cc1cc(C(=O)N/N=C/c2cccc([N+](=O)[O-])c2O)n[nH]1	13µM*	-11%	-4%	-8%	-21%	14µM*
Brc1csc(/C=N/Nc2nc3ccccc3s2)c1	4%	-11%	-6%	4%	7.9µM*[quencher]	?
CNc1nc(C)nc(N/N=C/c2ccccc2)n1	0%	·	-2%	13µM*	-4%	-3%
FC(F)(F)c1cc(NC(=S)Nc2ccc3cc4ccccc4cc3c2)cc(C(F)(F)F)c1	?	-17%	1%	-9%	?	?
